Test results from PubChem BioAssay (NCATS).
Results filed as inconclusive are left out. Activity calls are given as the source filed them. Unless noted, the call rests on the fitted dose curve.

Key:
[1] = qHTS for Inhibitors of the Functional Ribonucleoprotein Complex (vRNP) of Lassa (LASV) Arenavirus: Viability assay - alamar blue signal for LASV Primary Screen (AID 1347083; calls by dose curve; tested in HEK293 reporter line; further: nearly all actives have a fitted effect of over 80% in size)
[2] = qHTS for Inhibitors of the Functional Ribonucleoprotein Complex (vRNP) of Lymphocytic Choriomeningitis Arenaviruses (LCMV): Viability assay - alamar blue signal for LCMV Primary Screen (AID 1347085; calls by dose curve; tested in HEK293 reporter line; further: nearly all actives have a fitted effect of over 80% in size)
[3] = biological target: Nucleoprotein (Lymphocytic choriomeningitis virus (strain Armstrong)) (UniProt P09992); test: qHTS for Inhibitors of the Functional Ribonucleoprotein Complex (vRNP) of Lymphocytic Choriomeningitis Arenaviruses (LCMV): LCMV Primary Screen - GLuc reporter signal (AID 1347086); further: nearly all actives have a fitted effect of over 70% in size
Potency means the concentration at half of the fitted maximal effect.

Nucleoprotein (Lymphocytic choriomeningitis virus (strain Armstrong)), sequence (P09992 whole entry, looked up): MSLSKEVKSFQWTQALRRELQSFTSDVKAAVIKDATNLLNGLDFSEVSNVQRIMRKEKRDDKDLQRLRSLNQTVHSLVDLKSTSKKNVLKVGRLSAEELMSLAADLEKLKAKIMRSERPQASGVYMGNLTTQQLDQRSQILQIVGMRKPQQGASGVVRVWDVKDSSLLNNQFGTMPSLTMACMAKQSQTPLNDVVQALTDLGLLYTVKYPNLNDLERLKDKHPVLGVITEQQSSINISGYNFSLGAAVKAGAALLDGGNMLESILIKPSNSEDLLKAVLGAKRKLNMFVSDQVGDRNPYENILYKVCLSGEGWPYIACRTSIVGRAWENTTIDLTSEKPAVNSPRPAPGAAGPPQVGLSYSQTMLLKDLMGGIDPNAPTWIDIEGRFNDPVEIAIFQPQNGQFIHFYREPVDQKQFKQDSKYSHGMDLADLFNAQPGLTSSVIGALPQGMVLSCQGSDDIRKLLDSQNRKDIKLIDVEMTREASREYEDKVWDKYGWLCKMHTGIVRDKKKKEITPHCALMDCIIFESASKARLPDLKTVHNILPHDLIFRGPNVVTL

| Structure (SMILES) | Potency [1] | Potency [2] | Potency [3] |
| --- | --- | --- | --- |
| CCCCN1CCC(CNC(=O)c2c3n(c4ccccc24)CCCO3)CC1 | 17.2 µM (active) | 7.69 µM (active) | 4.32 µM (active) |
| CN1CCN(c2ccc3nc(-c4c(N)c5c(F)cccc5[nH]c4=O)[nH]c3c2)CC1 | 2.17 µM (active) |  |  |
| Cc1[nH]c2ccccc2c1CCNCc1ccc(C=CC(=O)NO)cc1 | 0.863 µM (active) | 0.863 µM (active) |  |
| Cc1cc(Nc2cc(N3CCN(C)CC3)nc(C=Cc3ccccc3)n2)n[nH]1 | 8.85 µM (active) | 31.4 µM (active) |  |
| CCn1c(-c2nonc2N)nc2c(C#CC(C)(C)O)ncc(OC[C@H]3CCCNC3)c21 | 0.0611 µM (active) | 0.153 µM (active) |  |
| COc1cc2nc(N3CCCN(C)CC3)nc(NC3CCN(Cc4ccccc4)CC3)c2cc1OC | 0.611 µM (active) | 21.7 µM (active) | 12.2 µM (active) |
| Nc1ccccc1NC(=O)c1ccc(CNC(=O)OCc2cccnc2)cc1 | 12.2 µM (active) |  |  |
| CCCCc1nc2cc(C=CC(=O)NO)ccc2n1CCN(CC)CC | 6.85 µM (active) | 7.69 µM (active) |  |
| O=C(Nc1ccc(Oc2ccc(Cl)cc2)c(Cl)c1)c1cc(I)cc(I)c1O | inactive | inactive | inactive |
| CC[C@@H]1C(=O)N(C)c2cnc(Nc3ccc(C(=O)NC4CCC(N5CCN(CC6CC6)CC5)CC4)cc3OC)nc2N1C(C)C (some centres undefined) | 0.0968 µM (active) | 0.0968 µM (active) |  |
| CN1CCC(CNc2ccc3ncc(-c4cccc(OC(F)(F)F)c4)n3n2)CC1 | 17.2 µM (active) |  |  |
| COc1cc(=C2C=c3ccccc3=N2)[nH]c1=Cc1[nH]c(C)cc1C | 21.7 µM (active) | 21.7 µM (active) |  |
